The chains are these.
B1: chr8:74858975:74858976:-_ENSG00000154582_ENST00000284811|hu_hu|FALSE|FALSE (ssRNA)
RNA: GGGAGUUCUACAGUCCGACGAUCAACCUUGUACGUAAAAUACAUGCAUACUUUCGAUAGCACAUGUGAAGGUAUCUCUCUAAAAUUGACCUCAUUGGUUUCGUUCUCAGCAAACUGACCUGGGCCACUCAACAUGGCUUUUAUCAACAGAGGAUUGAGCAUCA
B2: chr11:100882373:100882374:+_ENSMUSG00000019302_ENSMUST00000044721|mus_mus|mus_mus_mus_hu_True|38_68 (ssRNA)
RNA: GGGAGUUCUACAGUCCGACGAUCUUCCUGGUUUGUGUUGAUUUCCUUCAGUUCAUUUUCAAUCUUCUCGAAAUUGGCCUCUAAGUCAAUCAUGUCCCGAGGGAAGGGAACCUCUGGGUUUUCACCGGUGUCCAUAAUCGGAAUCAACAGAGGAUUGAGCAUCA
B3: chr17:56552419:56552420:-_ENSMUSG00000013236_ENSMUST00000086828|mus_mus|mus_mus_mus_hu_False|58_58 (ssRNA)
RNA: GGGAGUUCUACAGUCCGACGAUCAAAAAAUACACUAUUUAAAAAAAAUGAAAUGUCACGGGAUACAGUUACACUGACACUAUUAAAAGAAAGCUGGAUUCUGGUCCCAGCCCAGUGUCCCCAGGCUGCAGAGCGGGGAGGAGCCAACAGAGGAUUGAGCAUCA
B4: chr17:56552419:56552420:-_ENSMUSG00000013236_ENSMUST00000086828|mus_mus|mus_mus_mus_hu_False|58_98 (ssRNA)
RNA: B3 RNA with U38A, U39A
B5: chr10:112362630:112362631:-_ENSMUSG00000074748_ENSMUST00000099276|mus_mus|motif|central (ssRNA)
RNA: GGGAGUUCUACAGUCCGACGAUCGGAUUACUUAUUAAAAAAUAAGAAUCUCCAAAACAAAGGACAGUGGUGAAUUUCAAACGGCCCUCCCCCAAUGAUCCCAGCAUGCGAUAAUGCCAGGUAGUGGCCCCUGGGCAUGCGAUGCAACAGAGGAUUGAGCAUCA
B6: chr2:4828950:4828951:+_ENSMUSG00000026662_ENSMUST00000115019|mus_mus|FALSE|FALSE (ssRNA)
RNA: GGGAGUUCUACAGUCCGACGAUCAAAAUCUAGUCUCCCCCAAUAAAUUGUAUUUUAGGCAAAAUCCUCCCAAAUGCUUCUAAAAUAAUACUAAAAAGGGCAUCUGAUUAUACAAGAGCAAUUAAAAAAAUUAAAUAUUUAUUUCAACAGAGGAUUGAGCAUCA
B7: chr16:14299702:14299703:-_ENSMUSG00000022677_ENSMUST00000023357|mus_mus|FALSE|FALSE (ssRNA)
RNA: GGGAGUUCUACAGUCCGACGAUCCUCAAUUCAGAGUCCCUCUCCCCAAAUGACUCUAGCUUGUAUCAAGUUGAUAUAAAACUAGCCAGGGCAGGCAAUAAUAAUUCAGGUAUUUUUUAAAAAAUCAAACUUCAUAUAAAUUAACAACAGAGGAUUGAGCAUCA
B8: chr2:4828950:4828951:+_ENSMUSG00000026662_ENSMUST00000115019|mus_mus|motif|central (ssRNA)
RNA: B6 RNA with U80G, A81G
B9: 105548853_105553245_153_3pUTR_ENSMUSG00000068798_ENSMUST00000090678|mouse|control|control (ssRNA)
RNA: GGGAGUUCUACAGUCCGACGAUCAUUUUUCAACAAAAAUCCCCUGAACAAACUGAACUGUCAGAGCAGACUUCCCCACGCCUCCUGAACCAAGGACUACUAGCUUGUACUCACGCAUGAUGCGCUCUGUUUAAAUAUUGACAACAACAGAGGAUUGAGCAUCA
B10: 75889693_75893847_892_3pUTR_ENSG00000185009_ENST00000355264|human|control|control (ssRNA)
RNA: GGGAGUUCUACAGUCCGACGAUCCAGAUAGUUUAAUGCAAGCAUCAAUGACCCCCUGAAUUUCUGCAAAGACUGUAGAUCCUGAUUUAUCUAUAAUUGCGUCUAUUUCUUCAACAACAUCAAAAUAGGCUUCAUUGUUUGUGUCAACAGAGGAUUGAGCAUCA
B11: chr16:14299702:14299703:-_ENSMUSG00000022677_ENSMUST00000023357|mus_mus|motif|central (ssRNA)
RNA: B7 RNA with U82G, A83G

Positions count from the first letter of the chain named. Over roughly 24,000 sequences, “enrichment r” has its median near 0.99; the highest 2% begin near 3.7. The entries come from a sample that favours the highest values as a whole.

For this experiment, the target named is T1, UNK ZnF1-3 (human, UniProt Q9C0B0 31-174).
T1 sequence: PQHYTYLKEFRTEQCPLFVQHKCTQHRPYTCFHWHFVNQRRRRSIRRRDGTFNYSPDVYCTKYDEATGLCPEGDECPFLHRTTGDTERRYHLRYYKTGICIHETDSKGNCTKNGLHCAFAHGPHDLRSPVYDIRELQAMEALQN
As to the kind of experiment: nsRBNS (natural sequence RNA bind-n-seq); RBNS binding buffer (assumed for nsRBNS): 25 mM Tris pH 7.5, 150 mM KCl, 3 mM MgCl2, 0.01% Triton X-100, 500 ug/ml BSA, 20 U/ml SUPERase-In, 4 C; UNK is unkempt and MSI1 is Musashi-1; names of the RNAs are library labels; protein concentration not given here; high values mean tight binding.
With B1, the binding signal is 0.5 enrichment R. Consider B2, for which the binding signal was found to be 0.443 enrichment R. In the case of B3, the binding signal is 3.59 enrichment R. On to B4, for which the binding signal came to 8.92 enrichment R. With B5, the binding signal was 0.719 enrichment R. The molecule B6 showed a binding signal of 4.12 enrichment R.

B7 showed a binding signal of 3.28 enrichment R. To B8 belongs 14.3 enrichment R; to B9, 1.18 enrichment R. Molecule B10 registered a binding signal of 0.939 enrichment R. In turn, B11 gave a binding signal of 3.78 enrichment R.

Source of the values: article PMC12136788.
